# Assays:
# [1] = target: MAP kinase-activated protein kinase 3 (Homo sapiens) (UniProt Q16644); conditions: at 1 µM
# [2] = target: Mitogen-activated protein kinase 3 (Homo sapiens) (UniProt P27361); conditions: at 1 µM
# [3] = target: Mitogen-activated protein kinase 3 (Homo sapiens) (UniProt P27361); conditions: at 10 µM
# [4] = target: Mitogen-activated protein kinase 1 (Homo sapiens) (UniProt P28482); conditions: at 1 µM
# [5] = target: Mitogen-activated protein kinase 1 (Homo sapiens) (UniProt P28482); conditions: at 10 µM
# [6] = target: MAP kinase-activated protein kinase 2 (Homo sapiens) (UniProt P49137); conditions: at 1 µM
# MAP kinase-activated protein kinase 2 (Homo sapiens), sequence (P49137 whole entry, looked up): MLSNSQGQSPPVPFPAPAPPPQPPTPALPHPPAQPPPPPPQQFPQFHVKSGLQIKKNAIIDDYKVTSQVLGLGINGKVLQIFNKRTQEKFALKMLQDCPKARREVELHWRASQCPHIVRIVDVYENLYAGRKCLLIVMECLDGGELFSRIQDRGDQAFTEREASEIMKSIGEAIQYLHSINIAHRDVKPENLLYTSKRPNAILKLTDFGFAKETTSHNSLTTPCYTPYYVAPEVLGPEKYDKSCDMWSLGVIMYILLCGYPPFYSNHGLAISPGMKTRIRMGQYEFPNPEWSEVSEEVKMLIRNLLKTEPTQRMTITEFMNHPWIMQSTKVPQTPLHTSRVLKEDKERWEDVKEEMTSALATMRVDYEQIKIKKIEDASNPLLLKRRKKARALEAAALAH
# [7] = target: MAP kinase-activated protein kinase 2 (Homo sapiens) (UniProt P49137); conditions: at 10 µM
# [8] = target: MAP kinase-activated protein kinase 3 (Homo sapiens) (UniProt Q16644); conditions: at 10 µM
# [9] = target: Serine/threonine-protein kinase MARK1 (Homo sapiens) (UniProt Q9P0L2); conditions: at 1 µM
# Serine/threonine-protein kinase MARK1 (Homo sapiens), sequence (Q9P0L2 whole entry, looked up): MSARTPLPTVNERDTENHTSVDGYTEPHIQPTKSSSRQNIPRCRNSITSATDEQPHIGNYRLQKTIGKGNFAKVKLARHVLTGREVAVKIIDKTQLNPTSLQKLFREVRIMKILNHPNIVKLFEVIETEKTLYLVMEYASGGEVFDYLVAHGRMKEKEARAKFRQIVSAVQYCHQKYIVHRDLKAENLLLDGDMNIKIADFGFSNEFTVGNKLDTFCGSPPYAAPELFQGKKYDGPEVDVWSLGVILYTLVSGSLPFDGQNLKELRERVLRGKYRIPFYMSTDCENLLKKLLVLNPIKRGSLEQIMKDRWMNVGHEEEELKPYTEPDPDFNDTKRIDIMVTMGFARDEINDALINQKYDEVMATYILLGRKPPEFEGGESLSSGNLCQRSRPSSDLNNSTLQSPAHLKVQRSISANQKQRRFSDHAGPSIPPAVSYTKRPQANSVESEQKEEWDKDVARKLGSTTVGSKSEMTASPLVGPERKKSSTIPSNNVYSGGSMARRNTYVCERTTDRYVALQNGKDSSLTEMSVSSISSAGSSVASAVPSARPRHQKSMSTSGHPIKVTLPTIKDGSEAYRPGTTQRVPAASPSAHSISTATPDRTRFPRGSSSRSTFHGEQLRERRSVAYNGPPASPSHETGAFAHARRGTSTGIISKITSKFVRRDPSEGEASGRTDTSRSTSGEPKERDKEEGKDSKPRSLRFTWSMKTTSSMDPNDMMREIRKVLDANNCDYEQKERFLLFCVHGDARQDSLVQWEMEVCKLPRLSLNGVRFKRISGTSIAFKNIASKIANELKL
# [10] = target: Serine/threonine-protein kinase MARK1 (Homo sapiens) (UniProt Q9P0L2); conditions: at 10 µM
# [11] = target: Dual specificity mitogen-activated protein kinase kinase 1 (Homo sapiens) (UniProt Q02750); conditions: at 1 µM
# Dual specificity mitogen-activated protein kinase kinase 1 (Homo sapiens), sequence (Q02750 whole entry): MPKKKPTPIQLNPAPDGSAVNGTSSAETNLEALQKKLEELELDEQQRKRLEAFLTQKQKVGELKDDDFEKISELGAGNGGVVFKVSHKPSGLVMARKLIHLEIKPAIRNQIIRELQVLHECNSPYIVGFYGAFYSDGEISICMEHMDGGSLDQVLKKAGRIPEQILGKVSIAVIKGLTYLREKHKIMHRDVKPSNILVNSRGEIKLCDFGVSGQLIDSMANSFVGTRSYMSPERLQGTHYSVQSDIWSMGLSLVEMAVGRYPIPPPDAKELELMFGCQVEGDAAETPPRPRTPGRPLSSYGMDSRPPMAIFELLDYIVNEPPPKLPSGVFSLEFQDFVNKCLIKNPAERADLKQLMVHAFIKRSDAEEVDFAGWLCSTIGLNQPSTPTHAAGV
# [12] = target: Dual specificity mitogen-activated protein kinase kinase 1 (Homo sapiens) (UniProt Q02750); conditions: at 10 µM
# [13] = target: Maternal embryonic leucine zipper kinase (Homo sapiens) (UniProt Q14680); conditions: at 1 µM
# Maternal embryonic leucine zipper kinase (Homo sapiens), sequence (Q14680 whole entry, looked up): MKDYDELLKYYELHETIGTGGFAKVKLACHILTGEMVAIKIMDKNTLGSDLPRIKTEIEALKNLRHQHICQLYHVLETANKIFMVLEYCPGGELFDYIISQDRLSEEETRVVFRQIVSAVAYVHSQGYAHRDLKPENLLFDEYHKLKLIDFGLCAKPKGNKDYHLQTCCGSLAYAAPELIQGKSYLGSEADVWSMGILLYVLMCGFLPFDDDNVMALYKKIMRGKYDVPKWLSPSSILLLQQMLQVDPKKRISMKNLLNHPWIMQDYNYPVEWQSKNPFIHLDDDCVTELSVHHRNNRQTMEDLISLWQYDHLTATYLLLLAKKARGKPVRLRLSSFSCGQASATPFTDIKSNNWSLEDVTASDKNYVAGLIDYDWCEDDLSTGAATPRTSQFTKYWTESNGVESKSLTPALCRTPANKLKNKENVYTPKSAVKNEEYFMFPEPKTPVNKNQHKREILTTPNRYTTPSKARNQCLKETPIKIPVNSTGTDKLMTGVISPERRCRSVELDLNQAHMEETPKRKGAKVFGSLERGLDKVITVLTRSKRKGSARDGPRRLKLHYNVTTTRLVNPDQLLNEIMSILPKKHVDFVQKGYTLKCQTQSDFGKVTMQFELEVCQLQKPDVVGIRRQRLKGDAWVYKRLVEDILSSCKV
# [14] = target: Maternal embryonic leucine zipper kinase (Homo sapiens) (UniProt Q14680); conditions: at 10 µM
# [15] = target: Misshapen-like kinase 1 (Homo sapiens) (UniProt Q8N4C8); conditions: at 1 µM
# Misshapen-like kinase 1 (Homo sapiens), sequence (Q8N4C8 whole entry, looked up): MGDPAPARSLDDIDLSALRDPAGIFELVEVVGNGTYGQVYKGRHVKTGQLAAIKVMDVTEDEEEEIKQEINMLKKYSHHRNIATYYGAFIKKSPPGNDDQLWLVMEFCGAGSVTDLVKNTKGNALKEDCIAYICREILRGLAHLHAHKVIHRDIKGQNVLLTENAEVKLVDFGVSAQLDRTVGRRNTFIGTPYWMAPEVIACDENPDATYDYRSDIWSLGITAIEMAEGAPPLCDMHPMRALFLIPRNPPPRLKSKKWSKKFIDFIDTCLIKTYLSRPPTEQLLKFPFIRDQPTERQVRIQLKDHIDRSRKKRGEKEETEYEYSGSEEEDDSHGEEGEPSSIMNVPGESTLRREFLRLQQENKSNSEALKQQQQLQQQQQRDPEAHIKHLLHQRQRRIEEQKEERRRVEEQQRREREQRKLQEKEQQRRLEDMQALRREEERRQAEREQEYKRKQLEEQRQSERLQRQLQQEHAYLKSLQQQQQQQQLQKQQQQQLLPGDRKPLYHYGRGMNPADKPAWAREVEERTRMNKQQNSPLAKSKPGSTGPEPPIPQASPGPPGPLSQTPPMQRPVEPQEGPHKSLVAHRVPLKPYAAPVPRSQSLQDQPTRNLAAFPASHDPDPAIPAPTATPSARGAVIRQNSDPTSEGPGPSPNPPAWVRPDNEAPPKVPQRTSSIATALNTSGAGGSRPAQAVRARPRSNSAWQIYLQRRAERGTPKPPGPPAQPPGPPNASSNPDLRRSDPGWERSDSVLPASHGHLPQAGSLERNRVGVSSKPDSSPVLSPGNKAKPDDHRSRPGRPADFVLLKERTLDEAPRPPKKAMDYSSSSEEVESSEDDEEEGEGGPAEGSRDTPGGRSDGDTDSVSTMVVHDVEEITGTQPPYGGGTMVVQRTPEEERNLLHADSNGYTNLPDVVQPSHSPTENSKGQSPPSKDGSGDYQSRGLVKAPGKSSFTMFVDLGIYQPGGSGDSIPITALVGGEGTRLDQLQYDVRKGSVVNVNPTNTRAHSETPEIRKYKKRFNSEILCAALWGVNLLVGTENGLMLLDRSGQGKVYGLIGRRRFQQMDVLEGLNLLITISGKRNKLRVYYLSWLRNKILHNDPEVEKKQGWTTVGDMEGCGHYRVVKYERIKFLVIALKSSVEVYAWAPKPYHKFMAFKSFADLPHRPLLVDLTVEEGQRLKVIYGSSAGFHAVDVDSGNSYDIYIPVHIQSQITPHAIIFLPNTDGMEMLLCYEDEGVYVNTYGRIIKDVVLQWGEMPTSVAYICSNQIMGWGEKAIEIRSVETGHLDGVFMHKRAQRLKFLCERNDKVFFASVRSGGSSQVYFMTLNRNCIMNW
# [16] = target: Misshapen-like kinase 1 (Homo sapiens) (UniProt Q8N4C8); conditions: at 10 µM
# [17] = target: T1, Dual specificity mitogen-activated protein kinase kinase 6 (Homo sapiens) (UniProt P52564); conditions: at 1 µM
# T1 sequence (whole entry): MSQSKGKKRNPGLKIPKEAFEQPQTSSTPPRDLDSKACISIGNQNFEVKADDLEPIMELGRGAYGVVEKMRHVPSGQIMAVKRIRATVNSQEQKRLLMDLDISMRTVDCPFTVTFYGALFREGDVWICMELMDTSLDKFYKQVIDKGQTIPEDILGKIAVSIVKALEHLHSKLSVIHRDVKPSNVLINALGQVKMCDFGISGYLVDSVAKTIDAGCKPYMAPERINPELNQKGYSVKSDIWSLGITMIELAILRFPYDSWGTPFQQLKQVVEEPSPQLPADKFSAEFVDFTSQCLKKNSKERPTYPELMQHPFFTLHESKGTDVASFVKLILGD
# [18] = target: T1, Dual specificity mitogen-activated protein kinase kinase 6 (Homo sapiens); conditions: at 10 µM
# [19] = target: T2, Dual specificity mitogen-activated protein kinase kinase 7 (Homo sapiens) (UniProt O14733); conditions: at 1 µM
# T2 sequence (whole entry): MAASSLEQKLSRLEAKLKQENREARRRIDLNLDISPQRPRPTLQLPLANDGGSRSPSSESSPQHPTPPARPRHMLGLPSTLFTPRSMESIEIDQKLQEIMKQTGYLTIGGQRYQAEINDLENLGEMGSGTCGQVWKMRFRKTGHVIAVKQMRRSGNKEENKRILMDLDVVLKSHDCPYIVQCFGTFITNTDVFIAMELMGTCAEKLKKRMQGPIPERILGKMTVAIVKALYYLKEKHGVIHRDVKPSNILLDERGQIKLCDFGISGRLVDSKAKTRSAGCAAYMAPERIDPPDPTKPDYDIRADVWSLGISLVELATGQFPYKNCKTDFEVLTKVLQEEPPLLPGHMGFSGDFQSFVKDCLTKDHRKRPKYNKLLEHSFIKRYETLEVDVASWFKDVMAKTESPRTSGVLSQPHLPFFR
# [20] = target: T2, Dual specificity mitogen-activated protein kinase kinase 7 (Homo sapiens); conditions: at 10 µM
# MAP kinase-activated protein kinase 3 (Homo sapiens), sequence (Q16644 whole entry, looked up): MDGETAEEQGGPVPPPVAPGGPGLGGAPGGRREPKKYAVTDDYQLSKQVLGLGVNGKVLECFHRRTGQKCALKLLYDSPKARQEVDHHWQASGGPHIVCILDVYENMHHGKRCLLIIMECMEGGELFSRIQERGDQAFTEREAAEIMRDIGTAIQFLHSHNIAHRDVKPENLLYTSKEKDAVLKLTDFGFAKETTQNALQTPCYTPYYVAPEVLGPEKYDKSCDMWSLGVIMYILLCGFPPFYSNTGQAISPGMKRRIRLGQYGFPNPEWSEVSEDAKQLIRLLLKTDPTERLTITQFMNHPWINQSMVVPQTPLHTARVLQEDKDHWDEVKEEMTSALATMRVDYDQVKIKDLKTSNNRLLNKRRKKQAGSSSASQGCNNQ
# Mitogen-activated protein kinase 3 (Homo sapiens), sequence (P27361 whole entry): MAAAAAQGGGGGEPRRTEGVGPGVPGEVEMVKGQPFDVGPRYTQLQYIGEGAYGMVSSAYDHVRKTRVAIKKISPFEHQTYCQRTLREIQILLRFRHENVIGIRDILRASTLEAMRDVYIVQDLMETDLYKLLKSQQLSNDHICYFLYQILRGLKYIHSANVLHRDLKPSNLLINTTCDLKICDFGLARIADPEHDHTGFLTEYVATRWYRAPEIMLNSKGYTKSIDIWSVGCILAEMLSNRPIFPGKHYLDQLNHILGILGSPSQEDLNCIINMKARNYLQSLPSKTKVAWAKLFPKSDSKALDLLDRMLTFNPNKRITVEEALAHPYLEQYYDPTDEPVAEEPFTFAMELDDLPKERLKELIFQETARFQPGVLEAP
# Mitogen-activated protein kinase 1 (Homo sapiens), sequence (P28482 whole entry): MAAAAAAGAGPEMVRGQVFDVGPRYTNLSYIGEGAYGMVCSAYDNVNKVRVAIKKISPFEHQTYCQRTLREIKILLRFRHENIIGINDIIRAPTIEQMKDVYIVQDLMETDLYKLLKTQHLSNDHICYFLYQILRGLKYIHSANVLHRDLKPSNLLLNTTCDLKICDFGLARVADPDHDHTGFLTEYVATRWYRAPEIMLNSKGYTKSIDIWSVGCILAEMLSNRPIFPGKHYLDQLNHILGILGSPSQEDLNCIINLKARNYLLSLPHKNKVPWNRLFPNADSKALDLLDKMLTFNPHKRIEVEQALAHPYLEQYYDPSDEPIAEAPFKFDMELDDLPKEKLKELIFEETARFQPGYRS
smiles,measurement,setting,value
c1ccc(-c2n[nH]cc2-c2ccnc3ccccc23)nc1,residual activity,[1],109%
C[S+]([O-])c1ccc(-c2nc(-c3ccc(F)cc3)c(-c3ccncc3)[nH]2)cc1 (stereo not drawn),residual activity,[2],124%
same,residual activity,[3],101%
same,residual activity,[4],118%
same,residual activity,[5],95%
same,residual activity,[6],104%
same,residual activity,[7],133%
same,residual activity,[1],104%
same,residual activity,[8],92%
same,residual activity,[9],105%
same,residual activity,[10],108%
same,residual activity,[11],113%
same,residual activity,[12],110%
same,residual activity,[13],107%
same,residual activity,[14],84%
same,residual activity,[15],112%
same,residual activity,[16],63%
same,residual activity,[17],43%
same,residual activity,[18],3%
same,residual activity,[19],86%
same,residual activity,[20],68%
CNc1cc2c(Nc3cccc(Br)c3)ncnc2cn1,residual activity,[1],117%
COc1cc(OC)c(/C=C2\C(=O)Nc3ccccc32)c(OC)c1,residual activity,[2],96%
same,residual activity,[3],85%
same,residual activity,[6],88%
same,residual activity,[7],94%
same,residual activity,[1],103%
same,residual activity,[8],96%
same,residual activity,[9],89%
same,residual activity,[10],83%
same,residual activity,[13],104%
same,residual activity,[14],77%
same,residual activity,[15],105%
same,residual activity,[16],50%
same,residual activity,[17],105%
same,residual activity,[18],87%
same,residual activity,[19],98%
same,residual activity,[20],96%
Nc1ncnc2c1cnn2-c1ccccc1,residual activity,[1],95%
Cc1cc2ncc(-c3ccccc3)nc2cc1C,residual activity,[1],135%
O=C(O)/C=C/c1cc(Br)c(Br)c(Br)c1Br,residual activity,[1],107%
O=C1NC(=O)c2c1c1c3ccccc3n3c1c1c2c2ccccc2n1C1CCC3O1,residual activity,[2],128%
same,residual activity,[3],83%
same,residual activity,[1],95%
same,residual activity,[8],95%
same,residual activity,[9],38%
same,residual activity,[10],29%
same,residual activity,[11],40%
same,residual activity,[12],51%
same,residual activity,[13],55%
same,residual activity,[14],72%
same,residual activity,[15],86%
same,residual activity,[16],71%
same,residual activity,[17],27%
same,residual activity,[18],10%
same,residual activity,[19],100%
same,residual activity,[20],98%
COc1ccc2c(c[n+](C)c3c4cc5c(cc4ccc23)OCO5)c1OC,residual activity,[3],81%
same,residual activity,[6],94%
same,residual activity,[7],94%
same,residual activity,[1],99%
same,residual activity,[8],53%
same,residual activity,[9],98%
same,residual activity,[10],91%
same,residual activity,[11],125%
same,residual activity,[12],119%
same,residual activity,[13],84%
same,residual activity,[14],31%
same,residual activity,[15],97%
same,residual activity,[16],75%
same,residual activity,[18],130%
same,residual activity,[19],110%
same,residual activity,[20],71%
